According to PubChem BioAssay AID2013 (Sanford-Burnham Center for Chemical Genomics, 2009):
The whole screen tested about 290,000 compounds, of which about 370 (0.13%) were called active.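 The calls were made as follows: active = spots per cell inhibited over 60%, with over 100 cells counted and total cytoplasm intensity under 500,000; inconclusive = wells with under 100 cells, flagged as likely toxic; inactive = the rest.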 The sample as a whole holds a higher share of actives than the screen did. Results with a measured potency or affinity are listed apart.

Each molecule was assayed against G-protein coupled receptor 55 (Homo sapiens) (UniProt Q9Y2T6) (assay: GPR55 antagonists blocking LPI-driven arrestin recruitment, primary screen, imaging, U2OS, beta-arrestin-GFP, LPI agonist (AID 2013;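 also: U2OS cells stably carrying GPR55 and arrestin-GFP stimulated by 5 µM LPI near EC80; imaged beta-arrestin-GFP aggregate spots per cell after agonist stimulation; plate controls were LPI-stimulated DMSO wells for no effect and DMSO wells without LPI for full effect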)). Details: U2OS GPR55 beta-arrestin-GFP translocation imaging, LPI antagonism; at 10 µM; active compounds read high.
Chain of G-protein coupled receptor 55 (Homo sapiens) (Q9Y2T6 whole entry, looked up): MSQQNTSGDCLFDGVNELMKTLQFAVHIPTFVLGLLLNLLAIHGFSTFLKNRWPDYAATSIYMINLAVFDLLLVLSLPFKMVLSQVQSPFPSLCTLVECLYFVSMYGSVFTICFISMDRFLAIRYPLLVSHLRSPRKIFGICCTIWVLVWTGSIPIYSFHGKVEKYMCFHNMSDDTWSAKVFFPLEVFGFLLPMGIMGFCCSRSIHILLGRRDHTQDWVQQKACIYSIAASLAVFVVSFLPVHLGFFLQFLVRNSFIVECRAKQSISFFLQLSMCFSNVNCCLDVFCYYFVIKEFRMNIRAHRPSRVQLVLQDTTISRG
In the case of `CCn1c(SCC(=O)Nc2ccc(OC)cc2)nnc1-c1ccco1`, the inhibition is reported as 2.2% (inactive). With `CC(C)C(=O)Nc1ccc(N2CCN(c3ccc(F)cc3)CC2)cc1` the inhibition was 7.7% (inactive). In the case of `O=C(O)COc1ccccc1/C=C1\SC(=Nc2ccc(F)cc2)N(c2ccc(F)cc2)C1=O`, the inhibition is reported as 12.7% (inactive). In the case of `CC(C)(C)C(=O)COC(=O)c1cc(-c2ccncc2)nc2ccccc12`, the inhibition is reported as 2.9% (inactive). In the case of `CCOc1ccc(N(CC(=O)Nc2ccc(C)c(F)c2)C2=NC3CS(=O)(=O)CC3S2)cc1` (stereo unspecified), the inhibition is reported as 2.9% (inactive). `Cc1c(N=C2N=C(NC(=O)NC(C)(C)C)c3ccccc32)c(=O)n(-c2ccccc2)n1C` was tested, and the inhibition was 1.4% (inactive). For `Cc1c(CCOC(=O)CC23CC4CC(CC(C4)C2)C3)sc[n+]1CC(=O)c1ccc(Br)cc1`, the inhibition was 58.4% (inactive). In the case of `CCn1c(SCc2nc3cc(OC)c(OC)cc3c(=O)[nH]2)nnc1-c1ccncc1`, the inhibition is reported as -12.8% (inactive). With `CC(C)C(=O)Nc1ccc2c(c1)nc(CCN1CCCCC1)n2C` the inhibition was -5.6% (inactive). For `O=C(c1ccco1)N1N=C(c2cccs2)CC1c1ccccc1O` (stereo unspecified), the inhibition was 39.4% (inactive). `CC1CC(Nc2ccccc2)c2ccccc2N1C(=O)c1ccco1` (stereo unspecified) was tested, and the inhibition was 6.5% (inactive). In the case of `COc1ccc(C2c3c(ncn(Cc4ccco4)c3=N)Oc3ccc4ccccc4c32)cc1` (stereo unspecified), the inhibition is reported as 27.8% (inactive). With `C=CCN(c1ccccc1)S(=O)(=O)c1c(C)[nH]c(=O)[nH]c1=O` the inhibition was 0.3% (inactive). With `Fc1ccc(-c2n[nH]c(=S)c3ccccc23)cc1` the inhibition was 98% (active). For `CCCCCCCc1c(C)nc(N2CCOCC2)[nH]c1=O`, the inhibition was 3.4% (inactive). `Cc1sc2nc(CC(=O)NN)[nH]c(=O)c2c1C` was tested, and the inhibition was 6.8% (inactive). With `CC1NC(=S)N(C2CCCCC2)C1=O` (stereo unspecified) the inhibition was 2.5% (inactive). With `Cc1ccccc1C(=O)NC(=S)NCc1ccccc1` the inhibition was 2.5% (inactive). With `O=C(CCCn1c(=S)[nH]c2cc3c(cc2c1=O)OCO3)N1CCN(c2ccccn2)CC1` the inhibition was 10.5% (inactive). For `COc1ccc(C2c3ccc(O)cc3Oc3ncn(CCCO)c(=N)c32)cc1` (stereo unspecified), the inhibition was 22% (inactive). With `COc1ccc(OC)c(-c2csc(N(CC3CCCO3)C(=O)Cc3ccccc3)n2)c1` (stereo unspecified) the inhibition was 17.6% (inactive). In the case of `O=C1/C(=C/c2ccc([N+](=O)[O-])cc2)C=C(c2ccccc2)N1c1ccccc1`, the inhibition is reported as 25.9% (inactive). In the case of `O=C(NCC(=O)N1CCN(S(=O)(=O)/C=C/c2ccccc2)CC1)c1ccc(Cl)cc1`, the inhibition is reported as 10.1% (inactive). In the case of `CCN1C(=NCCc2cccnc2)N[C@@H](c2ccccc2)C(C(=O)OC)=C1C`, the inhibition is reported as -18.1% (inactive). In the case of `COc1ccccc1CNC(=O)CSc1nc2ccccc2c(=O)n1CCCN1CCOCC1`, the inhibition is reported as 1.4% (inactive). For `CCCCNC(=S)N(C)/N=C/c1sc(N2CCCCC2)nc1-c1cccs1`, the inhibition was 11.7% (inactive). For `CN(C)c1ccc(/C=C/c2ccc3ccccc3[n+]2C)cc1`, the inhibition was 5.6% (inactive). In the case of `COc1ccc(C(=O)Nc2ccc(/C(C)=N/NC(=O)c3ccncc3)cc2)cc1`, the inhibition is reported as 10.6% (inactive). In the case of `O=C(Nc1ccccc1)c1ccccc1NC(=O)C1CCCCC1`, the inhibition is reported as -8.2% (inactive). With `Cc1ccc(CNc2nc(C)cs2)cc1` the inhibition was 4.7% (inactive). With `Cc1ccc(S(=O)(=O)N(CCCO)CC(O)CON=C2c3ccccc3-c3ccccc32)cc1` (stereo unspecified) the inhibition was 4% (inactive). `Cc1ccc(N(CC(=O)NCCc2ccc(F)cc2)S(=O)(=O)c2ccc(Cl)c([N+](=O)[O-])c2)c(C)c1` was tested, and the inhibition was 65.4% (active). `CCOC(=O)C(C)(C)N(Cc1ccccc1C)S(=O)(=O)c1ccc(Cl)c([N+](=O)[O-])c1` was tested, and the inhibition was 44% (inactive). In the case of `COc1ccc2c(c1)[nH]c1c(N3CCSCC3)ncnc12`, the inhibition is reported as -7.3% (inactive). With `COc1ccc(NC(=O)/C(Cl)=C(/Cl)S(=O)(=O)Cc2ccccc2)cn1` the inhibition was 93.7% (active). In the case of `Cc1ccc(C(=O)NC(=S)Nc2ccccc2N2CCOCC2)cc1C`, the inhibition is reported as 0.3% (inactive). For `Cc1nnc(-c2cccc(Br)c2)c2cn(-c3ccccc3Cl)nc12`, the inhibition was 7.4% (inactive). `C#CCNC(=O)C1=C[C@@H](c2csc3ccccc23)[C@H](CCCO)[C@@H](OCC)O1` was tested, and the inhibition was 14.1% (inactive). With `Cc1ccc(-c2noc(CCC(=O)N(C)c3ccccc3C)n2)cc1` the inhibition was -2.6% (inactive). `O=C(O)c1cc(NC(=O)c2ccc(Cl)c([N+](=O)[O-])c2)cc(C(=O)O)c1` was tested, and the inhibition was 6.4% (inactive). `N#CC1=C2N=C(N)c3ccccc3N2C2=C(C(=O)CCC2)C1c1ccc(F)cc1` (stereo unspecified) was tested, and the inhibition was 13.1% (inactive). In the case of `CCN(C(=O)CSc1nnc(Nc2ccccc2C)s1)C1CCS(=O)(=O)C1` (stereo unspecified), the inhibition is reported as 12.3% (inactive). In the case of `CCC(C)n1c(SCC(=O)Nc2cc(C)on2)nc2ccccc2c1=O` (stereo unspecified), the inhibition is reported as 15.5% (inactive). For `OCCNc1ncnc2c1c(-c1ccccc1)c(-c1ccccc1)n2Cc1ccco1`, the inhibition was -0.4% (inactive). `Cc1cc(OCC(=O)Nc2ccc(CN3CCOCC3)cc2)c2c(C)c(C)c(=O)oc2c1` was tested, and the inhibition was 18.4% (inactive). With `O=C(Nc1ccccc1)c1nnsc1S(=O)(=O)c1ccc(Cl)cc1` the inhibition was 4.3% (inactive). For `O=C(NC(=S)NCCC1=CCCCC1)c1ccc(Br)o1`, the inhibition was 4.9% (inactive). With `CCNc1nc2nc3ccc(C)cn3c(=O)c2cc1C(=O)NCC1CCCO1` (stereo unspecified) the inhibition was 7.3% (inactive). `CCOC(=O)c1ccccc1NC(=S)N1CCCCC1` was tested, and the inhibition was 4.2% (inactive). In the case of `CCc1ccccc1NS(=O)(=O)c1c(C(=O)N2CCCCCC2)c(C)n(C)c1C`, the inhibition is reported as 3.1% (inactive). `CC(Sc1nnc(-c2ccc(OC(F)F)cc2)o1)C(=O)NCC1CCCO1` (stereo unspecified) was tested, and the inhibition was 17.5% (inactive). `Cn1cccc1/C=N/N1CCN(Cc2ccccc2Cl)CC1` was tested, and the inhibition was -2.2% (inactive). In the case of `Cn1c(-c2sccc2OCc2ccccc2)n[nH]c1=S`, the inhibition is reported as 6.8% (inactive). `CN(C)CCCN(C(=O)CCc1ccccc1)c1nc2ccc(Cl)cc2s1` was tested, and the inhibition was 75.6% (active). In the case of `N=c1c2c(ncn1CCCO)Oc1cc(O)ccc1C2c1ccccc1` (stereo unspecified), the inhibition is reported as 33.6% (inactive). `Cc1nc(N2CCN(S(=O)(=O)c3ccccc3)CC2)c2c3c(sc2n1)CC(C)CC3` (stereo unspecified) was tested, and the inhibition was 14.2% (inactive). In the case of `Cc1nc(N2CCOCC2)c(C#N)c2c1COC(C)(C)C2`, the inhibition is reported as -9% (inactive). In the case of `COc1ccc2c(c1)NC(c1cc(Cl)cc(Cl)c1O)c1cccn1-2` (stereo unspecified), the inhibition is reported as 3.9% (inactive). `CC1(C)OC(=CC=Nc2ccc(Cl)cc2)OC1(C)C` was tested, and the inhibition was -0.4% (inactive). For `CCN=C1S/C(=C\c2cn(C(C)=O)nc2-c2ccccc2)C(=O)N1CC`, the inhibition was -15.2% (inactive). `C=CCn1c(CCc2ccccc2)nnc1SCC(N)=O` was tested, and the inhibition was 1.8% (inactive).
